Inconclusive results are not listed. Calls of active or inactive are those of the source. Calls follow the shape of the dose curve; as a rule, active = well fitted curve in the direction sought with a large enough effect; inconclusive = small, poorly fitted or top-dose-only effect, or another doubt; inactive = no such curve, though single readings can be large; an effect the other way counts as inactive or inconclusive. Residues, ends and D or L forms follow the SMILES beside them. *: point of attachment. Cbz = O=C(OCc1ccccc1)*
Tests used:
[1] = Quantitative High-Throughput drug screen in 47 multiple myeloma cell lines against the NCATS MIPE library collection: INA6_PLB cell viability assay (AID 1918965; also: nearly all actives have a fitted effect of over 55% in size)
Outline: (§1)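 Approved and investigational drugs from MIPE 4.0 were added by pin tool to 500 cells per well. After 48 hours at 37C, ATP-based CellTiter-Glo luminescence indicated remaining viability.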

[2] = Quantitative High-Throughput drug screen in 47 multiple myeloma cell lines against the NCATS MIPE library collection: JJN3_DSMZ cell viability assay (AID 1918966; also: nearly all actives have a fitted effect of over 50% in size)
Outline: (§2)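 Relative luminescence from CellTiter-Glo served as the viability signal, referenced to DMSO-treated (100%) and cell-free medium (0%) controls. Treatment lasted 48 hours at 37C with 500 cells per well.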

[3] = Quantitative High-Throughput drug screen in 47 multiple myeloma cell lines against the NCATS MIPE library collection: H1112_PLB cell viability assay (AID 1918967; also: nearly all actives have a fitted effect of over 30% in size)
Outline: as §2

[4] = Quantitative High-Throughput drug screen in 47 multiple myeloma cell lines against the NCATS MIPE library collection: Karpas25_ECACC cell viability assay (AID 1918968; also: nearly all actives have a fitted effect of over 35% in size)
Outline: as §2

[5] = Quantitative High-Throughput drug screen in 47 multiple myeloma cell lines against the NCATS MIPE library collection: KMS27_JCRB cell viability assay (AID 1918970); conditions: KMS27 myeloma cells, CellTiter-Glo ATP viability, 48 h; viability (% of DMSO): at 45.8 µM (top of the series); also: nearly all actives have a fitted effect of over 30% in size
Outline: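 Each line is seeded at 500 cells per well and treated with library compounds for 48 hours under 37 °C, 5% CO2. CellTiter-Glo is then added for 5 min at room temperature before median relative luminescence is recorded.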

[6] = Quantitative High-Throughput drug screen in 47 multiple myeloma cell lines against the NCATS MIPE library collection: KMS12BM_JCRB cell viability assay (AID 1918971); also: nearly all actives have a fitted effect of over 35% in size
Outline: (§3)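 Myeloma cell lines, 500 cells per well, exposed to MIPE 4.0 library compounds for 48 h at 37C, 5% CO2. Viability from ATP by CellTiter-Glo luminescence; normalised to DMSO (100%) and media-only (0%) wells.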

[7] = Quantitative High-Throughput drug screen in 47 multiple myeloma cell lines against the NCATS MIPE library collection: KMS12PE_JCRB cell viability assay (AID 1918972); also: nearly all actives have a fitted effect of over 30% in size
Outline: as §1

[8] = Quantitative High-Throughput drug screen in 47 multiple myeloma cell lines against the NCATS MIPE library collection: KMS20_JCRB cell viability assay (AID 1918973); also: nearly all actives have a fitted effect of over 45% in size
Outline: as §2

[9] = Quantitative High-Throughput drug screen in 47 multiple myeloma cell lines against the NCATS MIPE library collection: KMS21BM_JCRB cell viability assay (AID 1918974); conditions: ATP luminescence, 48 h; viability: at 45.8 µM (top of the series)
Outline: as §2

[10] = Quantitative High-Throughput drug screen in 47 multiple myeloma cell lines against the NCATS MIPE library collection: KMS26_JCRB cell viability assay (AID 1918975); also: nearly all actives have a fitted effect of over 45% in size
Outline: as §3

[11] = Quantitative High-Throughput drug screen in 47 multiple myeloma cell lines against the NCATS MIPE library collection: MMM1_PLB cell viability assay (AID 1918976); also: nearly all actives have a fitted effect of over 35% in size
Outline: (§4)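 MIPE 4.0 approved/investigational drugs; 500 cells/well; 48 h 37 °C humidified 5% CO2; CTG luminescence readout; DMSO = 100%, media = 0% viability.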

[12] = Quantitative High-Throughput drug screen in 47 multiple myeloma cell lines against the NCATS MIPE library collection: MOLP8_DSMZ cell viability assay (AID 1918977); also: nearly all actives have a fitted effect of over 45% in size
Outline: as §4

[13] = Quantitative High-Throughput drug screen in 47 multiple myeloma cell lines against the NCATS MIPE library collection: NCIH929_DSMZ cell viability assay (AID 1918978); also: nearly all actives have a fitted effect of over 35% in size
Outline: as §4

[14] = Quantitative High-Throughput drug screen in 47 multiple myeloma cell lines against the NCATS MIPE library collection: OCIMY1_PLB cell viability assay (AID 1918979); also: nearly all actives have a fitted effect of over 35% in size
Outline: as §4

[15] = Quantitative High-Throughput drug screen in 47 multiple myeloma cell lines against the NCATS MIPE library collection: MM1S_ATCC cell viability assay (AID 1918980); also: nearly all actives have a fitted effect of over 45% in size
Outline: as §4

[16] = Quantitative High-Throughput drug screen in 47 multiple myeloma cell lines against the NCATS MIPE library collection: MM1R_ATCC cell viability assay (AID 1918981); also: nearly all actives have a fitted effect of over 35% in size
Outline: as §4

[17] = Quantitative High-Throughput drug screen in 47 multiple myeloma cell lines against the NCATS MIPE library collection: KMS28PE_JCRB cell viability assay (AID 1918983); also: nearly all actives have a fitted effect of over 35% in size
Outline: as §4

[18] = Quantitative High-Throughput drug screen in 47 multiple myeloma cell lines against the NCATS MIPE library collection: L363_DSMZ cell viability assay (AID 1918984); also: nearly all actives have a fitted effect of over 40% in size
Outline: as §4

[19] = Quantitative High-Throughput drug screen in 47 multiple myeloma cell lines against the NCATS MIPE library collection: KMS34_JCRB cell viability assay (AID 1918985); also: nearly all actives have a fitted effect of over 40% in size
Outline: as §4

[20] = Quantitative High-Throughput drug screen in 47 multiple myeloma cell lines against the NCATS MIPE library collection: LP1_DSMZ cell viability assay (AID 1918982); also: nearly all actives have a fitted effect of over 35% in size
Outline: as §4

Measured: Potency
Potency is read from the fitted curve at half-maximal effect.

COc1cc(OC)cc(-c2ccc3ncc4ccc(=O)n(-c5ccc(N6CCNCC6)c(C(F)(F)F)c5)c4c3c2)c1
active: [1] 3720 nM | [2] 5900 nM | [3] 2090 nM | [4] 2960 nM | [5] 1660 nM | [6] 5260 nM | [7] 3720 nM | [8] 4180 nM | [9] 5260 nM | [10] 5900 nM | [11] 7430 nM | [12] 4180 nM | [13] 3720 nM | [14] 14800 nM | [15] 3320 nM | [16] 4690 nM | [17] 5260 nM | [18] 833 nM | [19] 6620 nM

C=CC(=O)N1CCc2ccc(-n3c(=O)ccc4cnc5ccc(-c6cnn(C)c6)cc5c43)cc21
active: [1] 235 nM | [2] 1050 nM | [3] 1050 nM | [4] 590 nM | [5] 2960 nM | [6] 4690 nM | [7] 2960 nM | [8] 833 nM | [10] 1320 nM | [12] 590 nM | [13] 1660 nM | [14] 1870 nM | [15] 2640 nM | [16] 2350 nM | [20] 1480 nM | [17] 4690 nM | [18] 833 nM

CNC(=O)c1ccc(Nc2cc(Nc3ccccc3S(=O)(=O)C(C)C)c3cc[nH]c3n2)nc1
active: [1] 469 nM | [2] 16600 nM | [3] 4180 nM | [4] 590 nM | [5] 2090 nM | [6] 16600 nM | [7] 1180 nM | [8] 935 nM | [9] 418 nM | [10] 18700 nM | [11] 11800 nM | [12] 10500 nM | [15] 13200 nM | [16] 6620 nM | [17] 9350 nM | [18] 2350 nM

C=CC(=O)Nc1cccc(Nc2nc(NC3CCC(N(C)C)CC3)nc3c2ncn3C(C)C)c1 (stereo unspecified)
active: [1] 296 nM | [2] 10.5 nM | [3] 41.8 nM | [4] 29.6 nM | [5] 10.5 nM | [6] 469 nM | [7] 11.8 nM | [8] 93.5 nM | [9] 16.6 nM | [10] 235 nM | [11] 1050 nM | [12] 166 nM | [13] 37.2 nM | [14] 4690 nM | [15] 41.8 nM | [16] 187 nM | [20] 372 nM | [17] 469 nM | [19] 1050 nM

CC(C)(N)c1ccc(-c2nc3ccccc3nc2-c2ccccc2)cc1
active: [1] 9350 nM | [2] 20900 nM | [3] 14800 nM | [4] 16600 nM | [5] 18700 nM | [6] 26400 nM | [7] 7430 nM | [8] 4180 nM | [9] 5260 nM | [10] 26400 nM | [11] 18700 nM | [13] 4690 nM | [14] 23500 nM | [15] 18700 nM | [16] 26400 nM | [20] 18700 nM | [17] 18700 nM | [18] 3320 nM

CCc1cnn2c(NCc3ccc[n+]([O-])c3)cc(N3CCCC[C@@H]3CCO)nc12
active: [1] 23.5 nM | [2] 11.8 nM | [3] 26.4 nM | [4] 33.2 nM | [5] 18.7 nM | [6] 26.4 nM | [7] 33.2 nM | [8] 20.9 nM | [9] 13.2 nM | [10] 18.7 nM | [11] 29.6 nM | [12] 11.8 nM | [13] 23.5 nM | [14] 33.2 nM | [15] 20.9 nM | [16] 16.6 nM | [20] 16.6 nM | [17] 29.6 nM | [18] 23.5 nM | [19] 14.8 nM

c1ccc(CNc2nc(NCc3ccccc3)c3ccccc3n2)cc1
active: [1] 7430 nM | [2] 23500 nM | [3] 11800 nM | [4] 5900 nM | [5] 5900 nM | [6] 29600 nM | [7] 5900 nM | [10] 26400 nM | [11] 16600 nM | [12] 18700 nM | [13] 8330 nM | [15] 8330 nM | [16] 26400 nM | [20] 23500 nM | [17] 23500 nM | [18] 5260 nM

CC(C)C[C@@H](C=O)NC(=O)[C@H](CC(C)C)NC(=O)[C@H](CC(C)C)NC(=O)OCc1ccccc1 (Cbz-Leu-Leu-Leu-aldehyde)
active: [1] 148 nM | [2] 469 nM | [3] 264 nM | [4] 235 nM | [5] 166 nM | [6] 469 nM | [7] 105 nM | [10] 590 nM | [11] 2350 nM | [13] 118 nM | [14] 332 nM | [15] 166 nM | [16] 332 nM | [17] 209 nM | [18] 118 nM | [19] 235 nM

Reference: PubChem BioAssay (NCATS)
